Reference: PubChem BioAssay (NCI)
Compounds without any hit were thinned out: in the full panel of roughly 83,000, 20% have a hit.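 Cell lines were cultured in 96-well plates, exposed to a single compound concentration, and assessed for percent growth 48 hours later.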 Values without a mark were called inactive. Calls of active or inactive are those of the source. Rule for the calls: active = growth percent below 10; inactive = the rest.

Tested on: HL-60(TB) leukemia
Test: NCI-60 one-dose screen, 48 h (100 = growth as untreated, 0 = no growth, -100 = all killed)
Settings: 10 µM unless noted

Row | SMILES | growth
1 | Cc1ccc(N/N=C(/C(=O)c2ccc(Cl)cc2)c2nc(C)cc(=O)[nH]2)cc1 | 109%
2 | COc1cccc(CCNc2ncnc3c2ncn3Cc2nnc3c4ccccc4c(Cl)nn23)c1 | 57.5%
3 | CNCCCNc1ccnc2cc(Cl)ccc12 | -25% (active)
4 | COC(=O)[C@]12CC[C@@H](C)[C@H](C)[C@@H]1C1=CC[C@@H]3[C@@]4(C)C(C=O)=C[C@@](C)(COS(C)(=O)=O)[C@@H]4C(=O)C[C@@]3(C)[C@]1(C)CC2 | 31.5%
5 | Cc1cc(O)c2c(c1)C1OC(=O)CCCCCN1C1=C2C(=O)c2cccc(OC3CC(O)C(O)C(C)O3)c2C1=O (stereo unspecified) | 79.2%
6 | CCCCCCCCCCCCCC1=NCC[N+]1(CCO)Cc1ccccc1 (stereo unspecified) | -63.8% (active)
7 | Cc1ccc(-c2cc3nc(C(Cl)Cl)nc(-c4ccccc4C)n3n2)cc1 | 78.4%
8 | CCOc1ccc(N2C(N)=NC(N)=NC2(C)C)cc1 | 16.4%
9 | COc1ccc(Cn2cc(Cn3cc(C=C4C(=O)NC(=O)NC4=O)c4ccccc43)nn2)cc1 | 82.6%
10 | N[C@@H]1CCC[C@H]1NCCCCN1C(=O)c2cccc3cccc(c23)C1=O | 91.1%
11 | Oc1nc(NCc2ccccc2)sc1/C=C1\C=Nc2ncccc21 | 36.4%
12 | O=C(O)CCCc1cnc2c3sccc3nc(SCc3c(Cl)cccc3Cl)n12 | -26.5% (active)
13 | CN(C)C(=O)Nc1nc2cc(Cl)c(Cl)cc2[nH]1 | -29.9% (active)
14 | COc1cc(F)c(-c2nc3c(C)cccc3n2Cc2c(F)cccc2F)c(F)c1 | 78.8%
15 | COC(=O)N/N=C/c1c[n+]([O-])c2ccccc2[n+]1[O-] | 97.2%
16 | Nc1ccn(C2OC(F)(CO)C(O)C2F)c(=O)n1 (stereo unspecified) | 12.2%
17 | c1ccc(Nc2nc3c(s2)CCc2c[nH]cc2-3)nc1 | 2.15% (active)
18 | C=C[C@H]1CCC/C=C/[C@@H]2C[C@H](O)C[C@H]2[C@H](O)/C=C/C(=O)O1 | -0.65% (active)

Row | SMILES | growth
19 | CCOC(=O)C1=C(C)NC(=O)NC1c1ccc(OCC(=O)N/N=C/c2ccc(Cl)cc2)cc1 (stereo unspecified) | 98.3%
20 | Cc1cc(C(=O)c2ccccc2)c(C)c2c1[nH]c1ccc(Cl)cc12 | 1.08% (active)
21 | O=C(N/N=c1/ccoc2cccnc12)N1CCN(c2ncccn2)CC1 | 44.2%
22 | CCCCCCC/C(=N\N=C(N)N)c1ccc(O)cc1 | 6.11% (active)
23 | COc1cccc(CCN2C(=O)CCC3=C2CCC3=O)c1 | 99.9%
24 | COc1ccc2c(c1)CCNC21C(=O)Nc2c(Br)cc(Br)cc21 (stereo unspecified) | 117%
25 | Fc1ccc(C2CC(c3cccc(Nc4ccncc4)c3)=NN2c2ccccc2)cc1 (stereo unspecified) | -19.5% (active)
26 | N#CSCC1CC(O)(c2ccccc2)CC(c2ccc(F)cc2)O1 (stereo unspecified) | -38.7% (active)
27 | CC(=O)C(C(C)=O)c1nc2sc3cc(Cl)ccc3n2c(=N)c1C#N | 112%
28 | Cc1ccc2c(n1)C(=O)C(Oc1ccc(Br)cc1)=CC2=O | 41.1%
29 | COc1ccc(-c2nn(-c3cccc(Cl)c3)cc2-c2cc(-c3cccs3)[nH]c(=S)n2)cc1 | 46.4%
30 | S=c1ssnc1-c1cc2ccccc2o1 | 78%
31 | COc1ccc2[nH]cc(C3(c4c[nH]c5ccc(OC)cc45)C(=O)Nc4ccc(F)cc43)c2c1 | -40.3% (active)
32 | CCCCCCCCCN(CCCCCCCCC)C(C)C(=O)c1ccc2cc(Br)c3ccccc3c2c1 (stereo unspecified) | 102%
33 | Cc1ccc2c(c1)ncn2-c1ncnc2c1CC(C)c1ccccc1N2C (stereo unspecified) | -36.2% (active)
34 | CC(=O)Nc1nc(C)c(C(=O)N/N=C/c2cccs2)s1 | 130%
35 | Nc1ccc(N=Nc2ccccc2)cc1[N+](=O)[O-] | 97.1%
36 | COc1ccc(CSc2nc3cc(OC)c(OC)cc3c(=O)n2-c2ccc(OC)cc2OC)cc1 | 112%
